One experiment concerns the target SPESP1. Put plainly: pooled miR-30 sensor sort-seq; sequence = guide strand. The settings on record: shRNA.
Consider TAGATTTTTTCTCACGACCTGG, for which the sensor-assay potency score (higher = more potent) is -0.569. Same read-out and setting: for TAGATCTAGAATTACACAGCAT the value was -0.409.

As for TTGTTTGGTTTGATCGACCAGA, the sensor-assay potency score (higher = more potent) is -0.327. Still for that read-out and setting: for TAGATGATTCAGTAACAACTGG the value was -0.346; for TTTCTATCGCAGTTTCACCTGA, -0.0302. With ATGTATTGAATACTGTAGCAGC, the sensor-assay potency score (higher = more potent) was -1.16. Still for that read-out and setting: under TTAATTTATGTTCTGCTGCTGC stands -0.241.

Another experiment deals with SPINK5. The experiment is described as above. To be noted: shRNA.
As for TTGTATAGAACTTTCCATCAGC, the sensor-assay potency score (higher = more potent) was -0.111. The same measure, in the same setting: for ATACTCAGCACATTCGTCCTGA the value was 0.519; for TTTTCTTGAAGCTTTGCCCTTT, 0.275. Regarding TTTAAAATCATCACAATTCAGC, the sensor-assay potency score (higher = more potent) is -0.669. The same measure, in the same setting: under TTGTGCATCCAAGTCTTCCATC stands -1.09; under TTGCTCTTGCTCTTTCTTCTTG, -0.499; under TTGAAAAAATTTCTTATCCTGG, -0.827. In the case of TTATTGATGTGCATCTTGCCAT, the sensor-assay potency score (higher = more potent) was -0.0441. With TTTCTTTTGCTTCTTGCTGGAA, the sensor-assay potency score (higher = more potent) was -0.544.

Take TTGAGAAGCTCTAACATGGGAT: the sensor-assay potency score (higher = more potent) is -0.174. With TCTCTTTTGACTTTTGCTCTGG, the sensor-assay potency score (higher = more potent) was -0.0301. The same measure, in the same setting: for TTTTGTTTCTAGCTCGTGCTTC the value was 0.162.

For the origin of these results see the OligoGym collection.
Also: reference of the scale not given here.
